Rows were chosen to be rich in hits. Some 2.4% of all compounds tested hit in one or more screens of this group.
Pol kappa inh: blocks human DNA polymerase kappa activity; Q9UBT6; purified Pol kappa, fluorescent DNA synthesis assay, 10 min; Potency, µM (top dose mostly 107 µM), most hits filed as inhibitors; 400,000 tested, 0.53% active
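10 nM Pol kappa was preincubated with compounds for 15 min at room temperature. Reaction started with 50 nM (final) substrate. Fluorescence read kinetically at 0 and 10 min.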
KAT2A inh: blocks human GCN5L2 histone acetyltransferase; Potency, µM (titrated, usually from 58.9 µM), usual class: inhibitors; 390,000 tested, 0.21% active; GCN5L2 HAT assay, ThioGlo1 CoA-SH fluorescence
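Titration-based screen in which CoA formation is detected via maleimide probe ThioGlo1 (50uM) turning fluorescent on thiol reaction; substrates H3(1-25) 75uM and acetyl-CoA 70uM, GCN5L2 20nM, 20 min incubation at room temperature.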
Pol beta inh: blocks human DNA polymerase beta activity. P06746. Pol beta primer extension/strand displacement, fluorescence kinetic. Potency, µM (top dose mostly 114 µM), usual class: inhibitors. 340,000 tested, 1.3% active. AID 485314
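10 nM enzyme + cpd, 15 min RT; start with substrate 50 nM final; read 0 min and after 10 min RT. Corrected, normalized data; 4-parameter Hill curve fit.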
POLI inh: DNA polymerase iota (human) inhibition; Q9UNA4; Pol iota fluorescent replication assay, 10 min; Potency, µM (top dose mostly 115 µM), hits mostly inhibitors; 390,000 tested, 1% active
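Fluorescent replication assay read twice, at 0 min and 10 min after adding 50 nM (final) substrate. Enzyme (10 nM) and compounds were first incubated 15 min at room temperature; enzyme-free buffer wells were negative controls.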
GLS inh: glutaminase GLS (human) inhibition | O94925 | GLS enzymatic activity, qHTS titration | Potency, µM (top dose mostly 45.5 µM), hits mostly inhibitors | 410,000 tested, 0.21% active
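Two-point fluorescence kinetic (t0, 30 min RT) for hKGA; glutamate detected via glutamate oxidase–HRP–Amplex Red. Substrate: 1 mM L-glutamine solution; buffer 45 mM KH2PO4, pH 8.2.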
POLH inh: blocks human DNA polymerase eta activity. 390,000 tested, 1.2% active. Q9Y253. AID 588591. recombinant Pol eta, fluorescent DNA replication assay. Potency, µM (doses to about 114 µM), hits mostly inhibitors
Target sequence (Q9Y253 whole entry, looked up): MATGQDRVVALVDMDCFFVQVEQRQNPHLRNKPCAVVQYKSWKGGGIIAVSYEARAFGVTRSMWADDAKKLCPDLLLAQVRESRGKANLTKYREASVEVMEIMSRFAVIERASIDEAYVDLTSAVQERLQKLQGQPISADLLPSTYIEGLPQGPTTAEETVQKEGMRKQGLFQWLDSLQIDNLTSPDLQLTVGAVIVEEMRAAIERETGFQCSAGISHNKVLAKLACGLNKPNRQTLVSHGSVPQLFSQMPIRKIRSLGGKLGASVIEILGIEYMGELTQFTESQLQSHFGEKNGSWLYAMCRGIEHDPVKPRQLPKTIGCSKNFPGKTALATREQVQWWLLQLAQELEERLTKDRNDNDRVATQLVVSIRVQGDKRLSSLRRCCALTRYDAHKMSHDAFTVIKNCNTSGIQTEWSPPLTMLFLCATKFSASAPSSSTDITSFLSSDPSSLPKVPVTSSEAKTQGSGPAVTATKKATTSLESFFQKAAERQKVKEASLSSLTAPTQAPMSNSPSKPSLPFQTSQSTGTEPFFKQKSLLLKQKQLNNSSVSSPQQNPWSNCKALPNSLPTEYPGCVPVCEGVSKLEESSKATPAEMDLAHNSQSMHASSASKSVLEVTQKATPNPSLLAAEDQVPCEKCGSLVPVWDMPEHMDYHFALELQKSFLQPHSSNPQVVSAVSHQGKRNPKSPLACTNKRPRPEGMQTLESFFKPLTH
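Pol eta (10 nM) was preincubated with compounds for 15 min at room temperature, after which fluorescent replication substrate (50 nM final) was added to start the reaction. Fluorescence was read kinetically at 0 and 10 min.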
Hits are given with their value; ! = a repeat was not active. Calls follow the shape of the dose curve; as a rule, active = well fitted inhibition curve with a large enough effect; inconclusive = small, poorly fitted or top-dose-only effect, or another doubt; inactive = no such curve, though single readings can be large or run the other way.

O=C(Cc1ccc(S(=O)(=O)N2CCOCC2)s1)N1CCN(c2cccc(C(F)(F)F)c2)CC1 was read as Pol kappa inh inactive, KAT2A inh inactive, Pol beta inh inactive, POLI inh inactive, GLS inh inactive and POLH inh inactive.
`CCCCn1c(N)c(-c2nc3ccccc3o2)c2c([N+](=O)[O-])nn(CC)c(=O)c21` gave Pol kappa inh inactive, KAT2A inh inactive, Pol beta inh inactive, POLI inh inactive, GLS inh inactive and POLH inh 3.5µM.
`COc1ccc(CCNC(=O)C2CCCN(c3nc4c(C)cc(C)cc4s3)C2)cc1OC` (stereo unspecified) gave Pol kappa inh inactive, KAT2A inh inactive, Pol beta inh inactive, POLI inh inactive, GLS inh inactive and POLH inh inactive.
Screening CCCCCCC[n+]1ccc(/C=C/c2c(C)[nH]c3ccccc23)c2ccccc21 returned Pol kappa inh inconclusive and POLI inh 79µM.
`Cc1ccc(CN(C(=O)c2ccccc2F)c2ccccn2)o1` gave Pol kappa inh inconclusive, KAT2A inh inactive, Pol beta inh 56µM, POLI inh 79µM, GLS inh inconclusive and POLH inh inactive.
Screening Cc1ccc(NC2=C(N3CCOCC3)C(=O)c3ccccc3C2=O)cc1 returned Pol kappa inh inactive, KAT2A inh inactive, Pol beta inh 14µM, POLI inh 8.9µM, GLS inh inactive and POLH inh inactive.
Screening COc1ccc(-n2nnnc2SCC(=O)NC2CC2)cc1 returned Pol kappa inh inactive, KAT2A inh inactive, POLI inh inactive, GLS inh inactive and POLH inh 89µM.
Screening CCCCCCCCCCC/C=C\C(C)(C)/C=C\CCCC(=O)O returned Pol kappa inh 27µM!, KAT2A inh 7.9µM, Pol beta inh 32µM, POLI inh 28µM and POLH inh 28µM.
`Fc1ccc(-n2cc(-c3ccccc3)c3c(=S)nc[nH]c32)cc1` gave Pol kappa inh inconclusive, KAT2A inh inactive, Pol beta inh inactive, POLI inh 79.4µM, GLS inh inactive and POLH inh inactive.
Screening CCOC(=O)N1CCN(/[N+]([O-])=N/Oc2ccc([N+](=O)[O-])cc2[N+](=O)[O-])C(C)C1 (stereo unspecified) returned Pol kappa inh inactive and POLI inh inactive.
`Cc1ccc(C2C(C#N)=C(N)Oc3n[nH]c(-c4cccnc4)c32)o1` (stereo unspecified) gave Pol kappa inh inactive, KAT2A inh inactive, Pol beta inh inactive, POLI inh 28µM, GLS inh inactive and POLH inh inactive.
For Cc1onc(-c2ccccc2)c1C(=O)Nc1ccc(S(=O)(=O)Nc2nccs2)cc1 the results were Pol kappa inh inactive, KAT2A inh inactive, Pol beta inh inactive, POLI inh inactive, GLS inh inactive and POLH inh inactive.
Screening NCC(=O)c1c[nH]c2ccccc12 returned Pol kappa inh inactive and POLI inh inconclusive.
Screening Cn1nnnc1SCC1=C(C(=O)O)N2C(=O)C(NC(=O)C(OC=O)c3ccccc3)C2SC1 (stereo unspecified) returned Pol kappa inh 22.4µM and KAT2A inh inactive.
Screening CCCCCCC/C=C\CCCCCCCCC(=O)O returned Pol kappa inh inconclusive, KAT2A inh 8.9µM, Pol beta inh inconclusive, POLI inh 28µM and POLH inh inconclusive.
For O=C(NCCO)c1cccc2c1C(=O)c1ccccc1-2 the results were Pol kappa inh inactive, KAT2A inh inactive, Pol beta inh inactive, POLI inh inactive, GLS inh inactive and POLH inh inactive.
`CCOc1ccc(C(=O)N(Cc2nc(-c3cccc(C)c3)no2)C(C)C)cc1` gave Pol kappa inh inactive, KAT2A inh inactive, Pol beta inh inactive, POLI inh inactive, GLS inh inactive and POLH inh inactive.
Screening O=C(Nc1ccc2c(c1)OCO2)c1cccc2c1C(=O)N(Cc1cccnc1)C2 returned Pol kappa inh inactive, KAT2A inh inactive, Pol beta inh 40µM, POLI inh inconclusive, GLS inh inactive and POLH inh inconclusive.
Screening CC(C)C12CN3CC(C(C)C)(CN(C1)C3c1ccc(Cl)cc1)C2=O (stereo unspecified) returned Pol kappa inh inactive, KAT2A inh inactive, Pol beta inh inactive, POLI inh inactive, GLS inh inactive and POLH inh inactive.
Cc1ccc(C2C=C(c3ccc(Cl)cc3)Nc3nc(NC(=O)c4ccco4)nn32)cc1 (stereo unspecified) was read as Pol kappa inh inactive, KAT2A inh inactive, Pol beta inh inconclusive, POLI inh inactive, GLS inh inactive and POLH inh inactive.
`CCOc1ccccc1CNC(=O)c1cc2c(=O)n(Cc3ccccc3)ccc2nc1C` gave Pol kappa inh inactive, KAT2A inh inactive, Pol beta inh 25.1µM, POLI inh inconclusive, GLS inh inactive and POLH inh inactive.
For COc1cccc(-c2nc3c(c(SCC(=O)N4CCOCC4)n2)Cc2c(CO)cnc(C)c2O3)c1 the results were Pol kappa inh inactive, KAT2A inh inactive, Pol beta inh inactive, POLI inh 79.4µM, GLS inh inactive and POLH inh inactive.
COc1ccc(/C=N/NC(=O)c2cc(C(C)(C)C)[nH]n2)cc1COc1ccc(F)cc1F was read as Pol kappa inh inactive, KAT2A inh inactive, Pol beta inh inactive, POLI inh 89µM, GLS inh inactive and POLH inh inactive.
Screening Cn1c2ccccc2c(=O)c2ccc(C#CC3(N)CCCCC3)cc21 returned Pol kappa inh inconclusive, KAT2A inh inactive, Pol beta inh 35µM, POLI inh inconclusive, GLS inh inactive and POLH inh inactive.
O=C(C[N+]12CN3CN(CN(C3)C1)C2)c1ccc(Cl)cc1 was read as Pol kappa inh inactive and POLI inh inactive.
For O=C(O)CCCCCn1c(SCC(=O)N2CCCC2)nc2ccsc2c1=O the results were Pol kappa inh inactive, KAT2A inh inactive, Pol beta inh inactive, POLI inh inconclusive, GLS inh inactive and POLH inh inactive.
For Cc1cc(N2C(=O)C=CC2=O)c([N+](=O)[O-])cc1C the results were Pol kappa inh inactive, KAT2A inh 20µM, Pol beta inh inactive, POLI inh inactive, GLS inh inactive and POLH inh inactive.
Screening Cc1ccc(-n2c(SCC(=O)NCc3ccco3)nc3sc(C)c(C)c3c2=O)cc1 returned Pol kappa inh inactive, KAT2A inh inactive, Pol beta inh inactive, POLI inh inactive, GLS inh inactive and POLH inh inactive.
Screening Cc1ccccc1CCNC(=O)c1ccc(Cn2c(=O)c3cccn3c3cccnc32)cc1 returned Pol kappa inh inactive, KAT2A inh inactive, Pol beta inh inconclusive, POLI inh inconclusive, GLS inh inactive and POLH inh 89µM.
Cc1cccc(Cn2ccn(Cc3ccc(Cl)cc3)c(=O)c2=O)c1 was read as Pol kappa inh inactive, KAT2A inh inactive, Pol beta inh 25.1µM, POLI inh inactive, GLS inh inactive and POLH inh inactive.
